# Source: PubChem BioAssay
# Where “and” joins values, the source holds several entries; their conditions need not be identical. Identical values can stand only once. Calls of active or inactive are those of the source. Unless noted, how the calls were made is not given here.
# Experiments:
# [1] = HepG2 liver cancer cell viability effects, profiling panel, resazurin fluorescence, 24 h, PK04 Diversity Set (AID 1172); details: higher = more signal; further: test concentration not given here
# [2] = basal S. cerevisiae growth modulation, no modifier, primary screen, OD600, strain BY4716, 24 h, basal condition (AID 1173); details: OD600, 24 h, higher = more signal, called active from +8 up or from −8 down
# [3] = MM1S myeloma cell viability, profiling panel, resazurin fluorescence, basal, 24 h, PK04 Diversity Set (AID 1174); details: higher = more signal, called active from +8 up or from −8 down;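 further: MM1S multiple myeloma cell line; test concentration not given here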
# [4] = biological target: Dihydroorotate dehydrogenase (quinone), mitochondrial (Plasmodium falciparum (isolate 3D7)) (UniProt Q08210); assay: PfDHODH enzyme inhibitors, primary screen, biochemical, C-terminal His tag, absorbance 600 nm (AID 1175); details: DCIP absorbance 600 nm, higher = more signal, called active from +8 up or from −8 down;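 further: recombinant parasite enzyme with a five histidine tag at its C terminus; test concentration not given here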
# [5] = P. aeruginosa biofilm formation inhibitors, primary screen, strain PAO1, LB-PBS medium, absorbance 600 nm (AID 1176); further: test concentration not given here; details: P. aeruginosa PAO1 growth/biofilm, A600, 12 h; higher = more signal
# [6] = S. cerevisiae RM11-1a growth modifiers, primary screen, strain RM11-1a, OD600, basal, 24 h (AID 1177); details: OD600, 24 h, higher = more signal, called active from +8 up or from −8 down;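 further: cultures grown under basal conditions with no added stressor; test concentration not given here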
# [7] = E. coli acrAB mutant growth effects, primary screen, E. coli filamentation inducers, strain DRC39, OD650, 24 h (AID 1178); details: higher = more signal, called active from +8 up or from −8 down;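 further: growth measured as culture turbidity by optical density at 650 nm; test concentration not given here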
# [8] = E. coli acrAB mutant growth effects, primary screen, E. coli filamentation inducers, strain DRC39, OD650, 48 h (AID 1179);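 further: screen aims at cell division blockers that make cells filament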; details: E. coli DRC39 delta-acrAB growth, higher = more signal, called active from +8 up or from −8 down
# [9] = RPMI8226 myeloma cell viability, profiling panel, resazurin fluorescence, basal, 24 h, PK04 Diversity Set (AID 1180); details: higher = more signal;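 further: RPMI8826 multiple myeloma cell line at 5000 cells per well; test concentration not given here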
# [10] = biological target: E3 ubiquitin-protein ligase XIAP (Homo sapiens) (UniProt P98170); assay: XIAP binders, primary screen, biophysical, small-molecule microarray, fluorescence 635 nm (AID 1181); details: small-molecule microarray binding, higher = more signal;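 further: score merges 667 nm emission and signal to noise over triplicate slides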
# Chain of E3 ubiquitin-protein ligase XIAP (Homo sapiens) (P98170 whole entry, looked up): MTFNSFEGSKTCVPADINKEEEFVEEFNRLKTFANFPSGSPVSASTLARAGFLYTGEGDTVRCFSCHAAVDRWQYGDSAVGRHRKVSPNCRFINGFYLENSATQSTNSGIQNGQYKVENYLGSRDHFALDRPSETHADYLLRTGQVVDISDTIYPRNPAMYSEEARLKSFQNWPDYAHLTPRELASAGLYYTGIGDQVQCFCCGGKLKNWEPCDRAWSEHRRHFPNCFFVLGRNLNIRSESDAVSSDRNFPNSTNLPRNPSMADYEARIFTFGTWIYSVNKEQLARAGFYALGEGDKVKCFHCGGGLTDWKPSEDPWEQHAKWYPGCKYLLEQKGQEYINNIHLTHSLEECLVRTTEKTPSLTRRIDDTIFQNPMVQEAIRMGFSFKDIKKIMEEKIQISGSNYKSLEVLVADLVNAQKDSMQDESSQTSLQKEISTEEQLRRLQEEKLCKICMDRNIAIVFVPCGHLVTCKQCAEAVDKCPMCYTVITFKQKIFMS
# Chain of Dihydroorotate dehydrogenase (quinone), mitochondrial (Plasmodium falciparum (isolate 3D7)) (Q08210 whole entry, looked up): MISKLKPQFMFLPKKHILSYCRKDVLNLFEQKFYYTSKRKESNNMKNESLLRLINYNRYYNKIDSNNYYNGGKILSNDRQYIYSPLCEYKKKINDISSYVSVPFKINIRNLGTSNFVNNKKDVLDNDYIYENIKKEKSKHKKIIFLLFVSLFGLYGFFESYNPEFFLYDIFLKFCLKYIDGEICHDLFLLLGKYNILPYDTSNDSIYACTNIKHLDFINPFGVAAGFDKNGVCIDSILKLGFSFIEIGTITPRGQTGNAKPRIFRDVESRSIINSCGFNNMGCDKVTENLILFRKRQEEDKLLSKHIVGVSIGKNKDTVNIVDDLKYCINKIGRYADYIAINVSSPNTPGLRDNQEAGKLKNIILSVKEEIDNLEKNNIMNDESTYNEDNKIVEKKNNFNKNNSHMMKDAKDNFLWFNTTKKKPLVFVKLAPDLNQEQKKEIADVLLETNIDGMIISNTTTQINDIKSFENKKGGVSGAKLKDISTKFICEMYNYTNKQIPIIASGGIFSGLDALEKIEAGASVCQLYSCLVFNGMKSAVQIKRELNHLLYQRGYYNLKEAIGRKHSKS
Structure (SMILES),z-score [1],z-score [2],z-score [3],composite z-score [4],z-score [5],z-score [6],z-score [7],z-score [8],z-score [9],composite z-score [10]
CCN1C(=O)[C@H]2[C@H]3[C@H](O)[C@H](O)CC(=NNC(=O)OCc4ccc(OC)cc4)[C@H]3CC[C@H]2C1=O,-1.02,0.199 (inactive),-2.24 (inactive),-0.223 (inactive),-0.273 (inactive),0.632 (inactive),-0.0482 (inactive),0.559 (inactive),-1.38,0.0322
CN1C(=O)C2CC=C([C@H]3Oc4ccccc4S(=O)(=O)N4CCC[C@@H]34)CC2C1=O (stereo not given in full),-0.448 and 0.0011,0.325 (inactive) and 0.478 (inactive),-0.391 (inactive) and -0.44 (inactive),0.341 (inactive) and -0.0294 (inactive),-0.0582 (inactive) and 0.0481 (inactive),0.961 (inactive) and 1.32 (inactive),0.563 (inactive) and 0.831 (inactive),0.111 (inactive) and 0.0952 (inactive),-0.801 and -0.0821,-0.245 and -0.244
C[C@@H]1CN2[C@@H](CC[C@@H](C)[C@@H]2c2ccc(Br)cc2)C(=O)O1,0.0519 and -0.598,0.214 (inactive) and -2.02 (inactive),0.475 (inactive) and -0.181 (inactive),0.694 (inactive) and -1.1 (inactive),-0.188 (inactive) and 0.417 (inactive),0.999 (inactive) and -1.13 (inactive),0.322 (inactive) and 0.819 (inactive),-1.32 (inactive) and -0.313 (inactive),0.967 and -0.0883,0.118 and 0.166
COC(=O)C1=C(C)N(Cc2ccccc2)C2=C3C(=O)N(c4ccccc4)C(=O)[C@@H]3[C@@](O)(C(=O)OC)C(=O)N2[C@@H]1c1ccccc1,0.941 and 0.879,-1.31 (inactive) and -2.61 (inactive),0.463 (inactive) and 1.02 (inactive),-0.0764 (inactive) and -0.563 (inactive),-0.847 (inactive),-0.305 (inactive) and -1.62 (inactive),0.284 (inactive) and 1.07 (inactive),-0.23 (inactive) and 1.2 (inactive),0.698 and 0.334,0.122 and 0.0178
O=C1C[C@]2(c3ccc([N+](=O)[O-])cc3)C(=O)N(Cc3ccccc3)c3cc(CO)ccc3[C@H]2N1C1CCCCC1,0.981 and -0.766,-0.0998 (inactive) and -0.919 (inactive),0.0351 (inactive) and -0.743 (inactive),-2.77 (inactive) and 0.496 (inactive),0.599 (inactive) and 1.21 (inactive),0.029 (inactive) and -0.21 (inactive),0.512 (inactive) and 0.2 (inactive),0.566 (inactive) and -0.0186 (inactive),0.702 and -0.966,2.56 and 0.144
COC(=O)C1=C(C)N(Cc2ccccc2)C2=C3C(=O)CCC[C@@H]3[C@@](O)(C(=O)OC)C(=O)N2[C@@H]1c1ccccc1,0.444 and 0.105,-2.18 (inactive) and -2.94 (inactive),0.478 (inactive) and 0.111 (inactive),-0.13 (inactive) and -0.103 (inactive),-0.847 (inactive),-0.387 (inactive) and -0.728 (inactive),0.875 (inactive) and 0.548 (inactive),0.37 (inactive) and 0.0908 (inactive),0.74 and 0.619,-0.0601 and -0.0118
CCCCCN1CC=CC23O[C@@H]4C=CCCOC(=O)C4[C@H]2C(=O)N(C(C)CO)[C@@H]3C1=O (stereo not given in full),1.77 and 0.86,-0.252 (inactive) and 1 (inactive),1.24 (inactive) and -0.0383 (inactive),-1.97 (inactive) and -0.391 (inactive),-0.193 (inactive) and 0.0683 (inactive),-0.0686 (inactive) and 0.825 (inactive),0.213 (inactive) and 0.0972 (inactive),-0.123 (inactive) and -0.105 (inactive),1.18 and -0.0579,0.216 and -0.323
CCCNC(=O)OC[C@H]1O[C@H](CCON=C(C)CCN2CCc3nc(-c4ccccc4)c(-c4ccccc4)cc3C2)C=C[C@@H]1Oc1ccc(OC)cc1,0.0965,-0.238 (inactive),-0.53 (inactive),0.672 (inactive),0.347 (inactive),1.13 (inactive),0.324 (inactive),-1.58 (inactive),0.0105,-0.193
C=CC[C@@H](O)c1ccc(O)c(F)c1,-0.0101 and 0.942,-0.898 (inactive) and -2.97 (inactive),-0.87 (inactive) and 1.56 (inactive),0.672 (inactive) and -0.585 (inactive),0.671 (inactive),0.912 (inactive) and -1.83 (inactive),-0.046 (inactive) and 1.79 (inactive),-0.248 (inactive) and 1.06 (inactive),-0.511 and 0.864,-0.0884 and -0.042
CCOC(=O)CCN1C(=O)[C@H]2[C@H]3[C@H](O)[C@H](O)CC(=NNC(=O)OCC)[C@@H]3CC[C@H]2C1=O,-0.346,-0.762 (inactive),-0.994 (inactive),-0.31 (inactive),-0.531 (inactive),-0.382 (inactive),0.202 (inactive),0.526 (inactive),-1.74,0.116
C#CCCCON=C1C[C@@H](O)[C@@H](O)[C@@H]2[C@@H]3C(=O)N(C4CCCCC4)C(=O)[C@@H]3CC[C@H]12,-0.477,-0.248 (inactive),-2.78 (inactive),-0.822 (inactive),-0.568 (inactive),-0.126 (inactive),0.331 (inactive),0.771 (inactive),-1.08,-0.0945
C=CCN(CCCC)C(=O)C1N(CCCCCCO)C(=O)C2C(C(=O)O)C3C=CC21O3 (stereo not given),0.063 and -0.938,0.569 (inactive) and 0.411 (inactive),-0.76 (inactive) and -0.768 (inactive),-0.669 (inactive) and -0.0254 (inactive),0.109 (inactive) and -0.388 (inactive),-0.751 (inactive) and -0.681 (inactive),0.03 (inactive) and -0.0327 (inactive),-0.146 (inactive) and -0.105 (inactive),-0.704 and -0.992,-0.124 and 0.18
CCCCN1CC=CC23O[C@@H]4C=CCCOC(=O)C4[C@H]2C(=O)N(C(C)CO)[C@@H]3C1=O (stereo not given in full),0.169 and -0.388,-0.288 (inactive) and 1.12 (inactive),-0.201 (inactive) and -0.715 (inactive),-0.755 (inactive) and -2.42 (inactive),0.329 (inactive) and 0.137 (inactive),-0.891 (inactive) and 1.05 (inactive),0.0926 (inactive) and -0.474 (inactive),-0.25 (inactive) and -0.564 (inactive),-0.157 and -0.53,-0.0062 and 0.744
COC(=O)C1=C(C)N(Cc2ccccc2)[C@]23O[C@](C(=O)OC)(C(=O)N2[C@@H]1c1ccccc1)[C@H]1CCCC(=O)[C@H]13,-0.483 and -0.852,-2.15 (inactive) and -0.0243 (inactive),0.167 (inactive) and 0.867 (inactive),0.149 (inactive) and -3.24 (inactive),0.39 (inactive) and -0.692 (inactive),-0.186 (inactive) and -0.402 (inactive),-0.321 (inactive) and -1.18 (inactive),-0.204 (inactive) and -1.38 (inactive),-0.327 and -0.466,0.0548 and -0.16
C[N+](C)(C)CCCCNC(=O)[C@H]1C[C@H]2C(=O)N[C@@H](CCCC[N+](C)(C)C)C(=O)N2[C@H]1c1cccc(OCCO)c1,-0.114 and -3.58,0.315 (inactive) and -0.201 (inactive),-1.18 (inactive) and -1.75 (inactive),-27.2 (active) and -30.4 (active),0.187 (inactive) and 0.23 (inactive),0.152 (inactive) and -0.406 (inactive),-0.93 (inactive) and -1 (inactive),-1.32 (inactive) and -1.66 (inactive),-1.16 and -0.819,0.0159 and 0.136
C=CCN(Cc1ccccc1)C(=O)C(c1cccs1)N(C(=O)/C=C\C(=O)O)c1ccc(CCO)cc1 (stereo not given),-0.42 and -0.633,0.0593 (inactive) and -0.0181 (inactive),-0.0351 (inactive) and -0.273 (inactive),-0.866 (inactive) and -0.0473 (inactive),-0.208 (inactive) and 0.233 (inactive),0.374 (inactive) and 0.514 (inactive),0.866 (inactive) and 0.736 (inactive),0.722 (inactive) and 0.609 (inactive),0.565 and -0.122,-0.0987 and 0.035
C=CC[C@@H](O)c1ccc(OCCO)cc1,-0.369 and -0.32,-5.91 (inactive) and -1.94 (inactive),-1.12 (inactive) and -0.281 (inactive),-0.744 (inactive) and -1.16 (inactive),0.674 (inactive) and 0.945 (inactive),-1.1 (inactive) and -1.56 (inactive),0.0207 (inactive) and 0.149 (inactive),0.433 (inactive) and 0.571 (inactive),0.0629 and 0.237,-0.31 and -0.102
C=CCN(C(=O)C1N(CCOCCO)C(=O)C2C(C(=O)O)C3C=CC21O3)C(C)(C)C (stereo not given),0.0542 and -0.741,-0.0565 (inactive) and 0.494 (inactive),-0.2 (inactive) and -1.16 (inactive),0.256 (inactive) and 1.36 (inactive),-0.0558 (inactive) and 0.578 (inactive),-0.0478 (inactive) and -0.166 (inactive),-0.335 (inactive) and -0.685 (inactive),-0.664 (inactive) and -0.923 (inactive),-0.244 and -1.69,0.0009 and -0.0369
